Measured values reported in the supplement of paper PMC6411743.
± gives the standard deviation of the averaged measurements. Targets with the largest changes are over-represented here; the source holds about 5,400 in all.

Compound: Nc1nc2c(ncn2[C@@H]2O[C@H](COP(=O)(O)OP(=O)(O)OP(=O)(O)O)[C@@H](O)[C@H]2O)c(=O)[nH]1 [guanosine triphosphate]
Assay: NP40-soluble protein abundance relative to vehicle (solubility fold change) (ratio); higher = more soluble protein in presence of GTP
Description: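 Solubility proteome profiling in Jurkat crude lysate. Lysate was treated with Mg-GTP (0.1-10 mM) for 10 min at room temperature and 3 min at 37 °C, then solubilised with 0.8% NP40 and benzonase, followed by ultracentrifugation. Proteins were quantified by TMT10 LC-MS/MS; the value is the NP40-soluble abundance relative to the NP40-processed vehicle, from 3 independent experiments.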

UniProt Q9H944, sequence (Q9H944 whole entry, one chain of several): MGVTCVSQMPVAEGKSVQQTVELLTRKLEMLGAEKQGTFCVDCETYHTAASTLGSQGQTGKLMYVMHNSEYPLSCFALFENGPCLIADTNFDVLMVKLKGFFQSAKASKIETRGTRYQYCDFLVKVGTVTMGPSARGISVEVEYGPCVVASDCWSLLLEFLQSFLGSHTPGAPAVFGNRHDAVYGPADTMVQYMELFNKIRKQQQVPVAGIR
UniProt Q9H0D6, sequence (Q9H0D6 whole entry): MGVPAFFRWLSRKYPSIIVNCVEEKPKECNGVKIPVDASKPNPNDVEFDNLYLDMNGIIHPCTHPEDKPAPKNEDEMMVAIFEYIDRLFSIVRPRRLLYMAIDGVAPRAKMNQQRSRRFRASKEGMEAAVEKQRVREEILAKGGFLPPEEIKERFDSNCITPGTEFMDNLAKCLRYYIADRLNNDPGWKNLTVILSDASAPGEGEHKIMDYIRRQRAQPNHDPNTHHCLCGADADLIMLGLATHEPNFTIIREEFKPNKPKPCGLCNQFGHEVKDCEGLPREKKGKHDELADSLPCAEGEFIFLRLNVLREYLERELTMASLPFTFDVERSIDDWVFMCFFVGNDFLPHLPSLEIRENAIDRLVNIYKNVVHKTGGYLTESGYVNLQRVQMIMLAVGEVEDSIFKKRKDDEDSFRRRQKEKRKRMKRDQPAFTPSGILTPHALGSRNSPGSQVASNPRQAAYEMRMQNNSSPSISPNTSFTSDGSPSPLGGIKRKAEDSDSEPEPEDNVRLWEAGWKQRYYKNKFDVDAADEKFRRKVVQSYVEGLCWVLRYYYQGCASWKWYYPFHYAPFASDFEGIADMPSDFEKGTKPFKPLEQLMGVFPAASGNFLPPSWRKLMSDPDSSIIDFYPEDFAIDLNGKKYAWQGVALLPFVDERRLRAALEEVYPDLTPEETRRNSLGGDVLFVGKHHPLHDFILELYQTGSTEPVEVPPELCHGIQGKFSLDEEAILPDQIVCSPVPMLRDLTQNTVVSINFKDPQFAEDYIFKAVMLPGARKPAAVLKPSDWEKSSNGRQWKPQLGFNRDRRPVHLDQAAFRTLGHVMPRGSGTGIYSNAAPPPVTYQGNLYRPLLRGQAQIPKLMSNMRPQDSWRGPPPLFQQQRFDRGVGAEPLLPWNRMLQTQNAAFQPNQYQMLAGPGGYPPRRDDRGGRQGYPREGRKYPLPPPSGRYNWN
UniProt Q92917, sequence (Q92917 whole entry): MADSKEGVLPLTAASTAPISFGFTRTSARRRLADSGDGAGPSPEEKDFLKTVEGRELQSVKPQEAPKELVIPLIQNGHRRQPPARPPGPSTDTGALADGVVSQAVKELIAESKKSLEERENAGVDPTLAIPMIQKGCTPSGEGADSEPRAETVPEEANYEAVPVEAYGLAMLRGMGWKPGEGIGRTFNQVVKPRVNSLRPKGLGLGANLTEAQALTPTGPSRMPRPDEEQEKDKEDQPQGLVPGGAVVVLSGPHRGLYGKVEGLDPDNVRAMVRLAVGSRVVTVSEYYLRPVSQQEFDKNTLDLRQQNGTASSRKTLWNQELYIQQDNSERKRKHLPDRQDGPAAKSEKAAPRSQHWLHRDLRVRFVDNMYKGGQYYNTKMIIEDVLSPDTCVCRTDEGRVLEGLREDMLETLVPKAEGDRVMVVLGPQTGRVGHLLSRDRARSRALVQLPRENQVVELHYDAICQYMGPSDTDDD
UniProt Q9NX40, sequence (Q9NX40 whole entry): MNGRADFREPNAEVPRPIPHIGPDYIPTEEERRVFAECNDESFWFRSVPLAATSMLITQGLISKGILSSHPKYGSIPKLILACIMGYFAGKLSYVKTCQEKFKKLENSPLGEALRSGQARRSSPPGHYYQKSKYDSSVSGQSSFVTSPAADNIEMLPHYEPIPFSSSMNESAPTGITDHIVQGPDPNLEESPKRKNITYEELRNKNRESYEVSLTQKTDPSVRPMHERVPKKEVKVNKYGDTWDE

Target	NP40-soluble protein abundance (concentration: 0.1mM)	NP40-soluble protein abundance (concentration: 0.5mM)	NP40-soluble protein abundance (concentration: 1mM)	NP40-soluble protein abundance (concentration: 2mM)	NP40-soluble protein abundance (concentration: 4mM)	NP40-soluble protein abundance (concentration: 6mM)	NP40-soluble protein abundance (concentration: 8mM)	NP40-soluble protein abundance (concentration: 10mM)
UniProt Q9H944|B7ZBQ3	1 ± 0.046	1.01 ± 0.05	0.928 ± 0.034	0.984 ± 0.019	0.976 ± 0.025	0.986 ± 0.029	0.9381 ± 0.0083	0.934 ± 0.029
VPS35 (UniProt Q96QK1)	1.03 ± 0.082	1.04 ± 0.093	0.913 ± 0.048	0.958 ± 0.13	0.929 ± 0.11	0.912 ± 0.086	0.833 ± 0.048	0.868 ± 0.093
XRN2 (UniProt Q9H0D6)	0.993 ± 0.025	0.995 ± 0.027	0.974 ± 0.017	0.977 ± 0.027	0.985 ± 0.018	0.986 ± 0.027	1 ± 0.039	0.982 ± 0.028
GPKOW (UniProt Q92917)	0.974 ± 0.07	0.995 ± 0.067	1.02 ± 0.077	0.975 ± 0.086	0.968 ± 0.071	0.99 ± 0.059	0.998 ± 0.057	1.01 ± 0.088
OCIAD1 (UniProt Q9NX40)	0.922 ± 0.025	0.9 ± 0.044	1.01 ± 0.016	0.982 ± 0.058	0.971 ± 0.072	0.956 ± 0.053	0.956 ± 0.034	0.974 ± 0.037
